Source: PubChem (several laboratories)
Hits are enriched below; roughly 0.99% of the tested compounds scored in any of these assays.
Keap1 Nrf2 FP = inhibitors of human Keap1-Nrf2 protein-protein interaction; AID 504523; inhibition, % at 9.4 µM; Keap1 Kelch-Nrf2 peptide fluorescence polarization, 1536-well; Q14145; 340,000 tested, 0.15% active; in the data active = inhibition above about 12%;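 also: human Keap1 Kelch domain with fluorescein labeled Nrf2 9mer peptide probe; higher means more block of Keap1 binding to Nrf2 peptide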
C-LANA FP = inhibitors of KSHV LANA C-terminal domain DNA binding; MBP-C-LANA/FAM-LBS DNA binding, fluorescence polarization; inhibition, % at 9 µM; 340,000 tested, 0.078% active; AID 504423;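 active = highest replicate inhibition at or above 60% at 9 µM, even if other replicates fall short; inactive = all replicates below 60% inhibition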
LANA-H2B inh = blocks KSHV LANA binding to histone H2A/H2B | Q9QR71 | cell-free LANA-H2A/H2B peptide, fluorescence polarization | inhibition, % (test concentration not listed) | 320,000 tested, 0.6% active | AID 2629; in the data active = inhibition mostly above about 10%, no sharp cut-off; inactive = mostly below about 6.7%
Target sequence (Q9QR71 whole entry, looked up): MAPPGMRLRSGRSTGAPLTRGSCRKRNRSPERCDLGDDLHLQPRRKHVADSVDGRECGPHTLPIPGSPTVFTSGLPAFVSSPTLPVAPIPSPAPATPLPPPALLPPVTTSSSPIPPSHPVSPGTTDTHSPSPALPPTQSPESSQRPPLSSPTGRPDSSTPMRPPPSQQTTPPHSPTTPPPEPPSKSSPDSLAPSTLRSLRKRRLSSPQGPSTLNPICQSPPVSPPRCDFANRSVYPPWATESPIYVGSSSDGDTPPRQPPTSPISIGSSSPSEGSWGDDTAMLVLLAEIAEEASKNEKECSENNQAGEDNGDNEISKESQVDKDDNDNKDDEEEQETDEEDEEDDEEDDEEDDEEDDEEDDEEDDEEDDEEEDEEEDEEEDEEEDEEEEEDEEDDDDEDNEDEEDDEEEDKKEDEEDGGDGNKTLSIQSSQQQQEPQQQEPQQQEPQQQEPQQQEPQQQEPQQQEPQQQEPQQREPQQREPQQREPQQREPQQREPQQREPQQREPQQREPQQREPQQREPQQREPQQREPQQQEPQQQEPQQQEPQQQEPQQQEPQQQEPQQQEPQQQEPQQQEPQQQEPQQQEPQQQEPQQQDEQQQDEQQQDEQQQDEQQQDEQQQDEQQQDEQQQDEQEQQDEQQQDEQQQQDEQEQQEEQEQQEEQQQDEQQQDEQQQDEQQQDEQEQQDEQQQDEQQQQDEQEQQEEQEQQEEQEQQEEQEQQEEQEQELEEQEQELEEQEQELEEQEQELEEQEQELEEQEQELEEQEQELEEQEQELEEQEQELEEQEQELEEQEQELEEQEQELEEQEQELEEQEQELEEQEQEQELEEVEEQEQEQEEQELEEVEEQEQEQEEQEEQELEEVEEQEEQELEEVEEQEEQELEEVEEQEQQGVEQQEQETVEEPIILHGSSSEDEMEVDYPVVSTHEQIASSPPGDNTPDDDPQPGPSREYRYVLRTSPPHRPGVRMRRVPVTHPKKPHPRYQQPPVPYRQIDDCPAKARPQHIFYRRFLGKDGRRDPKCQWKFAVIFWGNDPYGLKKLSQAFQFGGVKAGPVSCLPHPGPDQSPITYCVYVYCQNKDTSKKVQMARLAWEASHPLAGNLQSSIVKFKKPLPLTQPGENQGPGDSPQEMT
RTF Ca sens act = cardiac RTF calcium sensitization | AID 493008 | activation, % at 7.2 µM | P19429+P45379 | 340,000 tested, 0.24% active | IANBD-labeled TnC RTF fluorescence at EC20 calcium; 0% EC20 calcium, 100% full calcium;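 active = activation above the mean over all tested compounds plus 3 SD, cut at about 30% in these data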;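 also: rise in fluorescence read as greater calcium sensitivity of cardiac thin filaments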
RTF Ca sens inh = cardiac RTF calcium desensitization; P19429+P45379; inhibition, % at 7.15 µM; IANBD-labeled cardiac RTF, Ca2+ fluorescence; 340,000 tested, 0.12% active; AID 493244;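 active = inhibition above the mean inhibition of all tested compounds plus 3 SD, cut at about 17% in these data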;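 also: assay run at fixed EC70 calcium of 1.6 mM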
Numbers stand for hits; 0 = inactive; ? = inconclusive; - = not tested or not shown; + = active, no number; ! = a repeat was not active.

SMILES	Keap1 Nrf2 FP	C-LANA FP	LANA-H2B inh	RTF Ca sens act	RTF Ca sens inh
CCCc1c(C(=O)OCC)[nH]c2c1C(=O)CCC2	0	0	36.1	0	0
CCc1ccccc1NC(=O)CN1CCN(C(=O)CNC(=O)c2ccccc2F)CC1	0	0	+	0	0
Nc1cc(=O)[nH]c(SCC(=O)Nc2ccc(Oc3ccccc3)cc2)n1	0	0	16.3	0	0
CCN1/C(=C/C=C/c2oc3ccc(-c4ccccc4)cc3[n+]2CC)Oc2ccc(-c3ccccc3)cc21	0	0	0	997.6	0
O=C(O)CCCN1C(=O)/C(=C\c2ccccc2OCc2ccccc2)SC1=S	0	0	0	0	0
Cc1ccccc1OCC1CN(CN2CCOCC2)C(=O)O1 (stereo unspecified)	0	0	24	0	0
Cc1ccc(NC(=O)COC(=O)Cc2c(F)cccc2Cl)cc1S(=O)(=O)N1CCOCC1	0	0	0	0	0
Cc1nn(Cc2ccccc2Cl)c(C)c1N	0	0	0	0	0
CC(C)(C)N(Cc1ccccc1)C(=O)c1ccc(Br)o1	0	0	9.6	0	0
CS(=O)(=O)c1ccc(Cl)c(NC(=O)COC(=O)c2ccc(F)cc2Cl)c1	0	71.5	0	0	0
CCOc1ccc(CCNC(=O)COC(=O)/C=C/c2ccco2)cc1OCC	0	0	0	0	0
O=c1cc(CN2CCN(S(=O)(=O)c3ccccc3)CC2)nc2sccn12	0	0	0	0	0
COc1cccc(NC(=O)CCC2CCN(C(=O)c3c(C)noc3C)CC2)c1	0	0	-	0	0
COC(=O)c1c(NC(=O)C(=O)N2CCOCC2)sc2c1CCC2	0	0	13.3	0	0
COc1ccccc1CCn1cnc2c3cc(C)ccc3n(C)c2c1=O	0	0	24.0	0	0
Cc1cc(-c2ccc(N=Nc3c(S(=O)(=O)O)cc4cc(S(=O)(=O)O)cc(N)c4c3O)c(C)c2)ccc1N=Nc1c(S(=O)(=O)O)cc2cc(S(=O)(=O)O)cc(N)c2c1O	-	-	0	-	-
NS(=O)(=O)c1ccc(CCNC(=O)CNC(=O)COc2ccccc2)cc1	0	0	0	0	0
CCc1ccc(C2C(C#N)=C(N)SC(N)=C2C#N)cc1	0	0	0	40	0
O=C(NN=Cc1c(O)ccc2ccccc12)c1ccc2c(c1)OCO2	0	0	0	0	0
COC(=O)c1ccccc1-c1ccc(/C=N/NC(=O)c2cc3ccccc3o2)o1	0	0	0	0	0
O=c1/c(=C/c2ccc(O)c([N+](=O)[O-])c2)sc2nc3ccccc3n12	0	0	-	-	-
Cc1cccc(NC(=O)Nc2ccc(Oc3c(F)c(F)c(F)c(F)c3F)cc2)c1	0	0	0	0	0
O=C(NC(CO)Cc1ccc([N+](=O)[O-])cc1)C(Cl)Cl (stereo unspecified)	0	0	22.0	0	0
COc1ccc(C(=O)Nc2nnc(SCC(=O)NCc3ccco3)s2)cc1OC	0	0	0	0	0
CCN1/C(=C/C=C2/SC(=Nc3cccc4ncccc34)N(C)C2=O)Sc2ccccc21	0	0	-	41	0
SMILES	Keap1 Nrf2 FP	C-LANA FP	LANA-H2B inh	RTF Ca sens act	RTF Ca sens inh
CC(C(=O)NC1CCCC1)N(Cc1ccc2c(c1)OCO2)C(=O)c1snc(C(N)=O)c1N (stereo unspecified)	0	0	0	0	0
CC(C)OC(=O)CN1C(=O)S/C(=C/c2ccc(N3CCCCC3)o2)C1=O	0	0	0	93	0
CCCCNC(=O)CCCCC(=O)N/N=C/c1ccccc1Cl	0	0	0	0	0
COC(=O)c1ccccc1NC1CC(=O)N(c2c(C)cccc2C)C1=O (stereo unspecified)	0	0	95.6	0	0
CCN(CC)CCNC(=O)C(=O)Nc1cc2c3c(c1)CCC(=O)N3CCC2	0	0	0.9	0	0
N#CC1=C(N)SC(N)=C(C#N)C1c1cccc(Oc2ccccc2)c1	0	0	0	37	0
COc1ccc2c(CC(=O)Nc3ncc(C)s3)coc2c1	0	77.7	0	0	0
CC1=CC(=C(C#N)C#N)c2ccccc2N1C	?	0	46	0	0
CN(C)c1ccc(NC(=O)C2C3C=CC(C3)C2C(=O)O)cc1 (stereo unspecified)	0	0	0	0	0
COc1ccc(C(C)=O)cc1CSc1nc2ccccc2o1	0	0	0	0	0
O=C(Nc1ccc(-n2cnnn2)cc1)C1CCCN1C(=O)NC1CCCCC1 (stereo unspecified)	0	0	0	0	0
COc1cccc2c1C(=O)c1c(O)c3c(c(O)c1C2=O)CC(O)(C(=O)CO)CC3OC1CC(N(C)C)C(O)C(C)O1 (stereo unspecified)	?	113.7	-	201.0	0
CCC(=O)N1c2ccc(S(=O)(=O)NCCc3ccc(C)cc3)cc2CC1C (stereo unspecified)	0	0	14.0	0	0
CCN(CC)c1ccc(/C=c2\sc3nc4ccccc4n3c2=O)c(O)c1	0	0	-	53.2	0
CCc1ccc(N2CC(C(=O)NCC(C)(C)N3CCOCC3)CC2=O)cc1 (stereo unspecified)	0	0	0	0	0
C[C@]12CC[C@@H]3c4ccc(O)cc4[C@@H](O)C[C@H]3[C@@H]1CC[C@@H]2O	-	-	26	-	-
Cc1ccc(NP(=O)(c2ccc(N(C)C)cc2NC(=O)c2cccs2)N2CCOCC2)cc1Cl (stereo unspecified)	0	0	0	0	0
Cc1cc(C)n2nc3nc4c(cc3c2n1)CCCC4	0	0	0	31	0
O=C(Nc1ccc(Oc2c(F)c(F)c(F)c(F)c2F)cc1)OC1CCN2Cc3ccccc3N=C12 (stereo unspecified)	0	0	15	0	0
COc1ccc(/C=C/C(=O)Nc2ccccc2)cc1OC	0	0	0	0	0
CNS(=O)(=O)c1cccc(C(=O)OCC(=O)Nc2ccc3ccccc3c2)c1	0	0	0	0	0
COC(=O)c1c(C)[nH]c(C(=O)C(C)OC(=O)C2=NNC(=O)CC2)c1C (stereo unspecified)	0	0	0	0	0
Cc1ccc2cc(C)c(N3CCN(c4ccccn4)CC3)nc2c1	0	0	0	0	0
C[C@]12CC[C@@H]3c4ccc(O)cc4CC[C@H]3[C@@H]1CC[C@@H]2O	0	0	0	0	0
CC(C)c1onc(C(=O)N2CCCCCC2)c1[N+](=O)[O-]	0	0	33.4	0	0
SMILES	Keap1 Nrf2 FP	C-LANA FP	LANA-H2B inh	RTF Ca sens act	RTF Ca sens inh
COc1cc(CNCc2ccc(OC)c(OC)c2OC)cc(OC)c1	0	0	37	0	0
COc1ccc(OC)c(-n2c(-c3cnccn3)n[nH]c2=S)c1	0	0	0	0	0
CN(CC(=O)Nc1ccc(Cl)c(Cl)c1)C(=O)c1cccc2cccnc12	0	0	69.8	0	0
CC(=O)N1c2ccc(S(=O)(=O)NCCc3ccccc3)cc2CC1C (stereo unspecified)	0	0	0	0	0
Cc1cc2ncc(C(N)=O)cn2n1	0	0	0	0	0
COC(=O)c1ccccc1-c1c2ccc(=N)cc-2oc2cc(N)ccc12	+	-	192	+	-
